Laboratory results: PubChem BioAssay (Tox21)
Values joined by “and” are separate entries in the source; they are usually repeats but may differ in a detail not shown here. Equal entries are not always repeated. Results filed as inconclusive are left out. A call without a number means that no potency is given here. Active and inactive are the calls of the source. Calls come from the whole dose curve; as a rule, active = well fitted cell-killing curve with a large enough effect in the repeat runs; inconclusive = weak or mixed curves; inactive = flat fitted curve, though single readings scatter.

Test: qHTS RealTime-Glo MT Cell Viability Assay in HepG2 cells - 8 hour (AID 1224873); note: nearly all actives have a fitted effect of over 55% in size
Conditions: RealTime-Glo luminescence; series mostly up to 76.8 µM
Source text: National Center for Advancing Translational Sciences [NCATS]
NIH Chemical Genomics Center [NCGC]
U.S. Environmental Protection Agency [EPA]
National Institutes of Environmental Health Sciences [NIEHS]
National Toxicology Program [NTP]
U.S. Food and Drug Administration [FDA]
Measure of cell viability is critical in the cell-base assay. Analysis of cell viability is necessary for the characterization of cell responses to cytotoxic drugs and environmental stress. A RealTime-Glo MT Cell Viability Assay to monitor cell viability in real time of continues cell culture during 40 hours of compound treatment was used to screen Tox21 10K library compounds in HepG2 cells. The RealTime-Glo MT Cell Viability Assay is a nonlytic, homogeneous, bioluminescent method to measure cell viability in real time using a simple, plate-based method. The assay involves adding NanoLuc luciferase and a cell-permeant prosubstrate to cells in culture. Viable cells reduce the proprietary prosubstrate to generate a substrate for NanoLuc luciferase. This substrate diffuses from cells into the surrounding culture medium, where it is rapidly used by the NanoLuc Enzyme to produce a luminescent signal. The signal correlates with the number of viable cells, making the assay well suited for cytotoxicity studies.
Tox21 Assay Protocol Summary:
The mixture of HepG2 cell suspension and reagents were dispensed at 600cells/6 ul/well in 1536-well tissue culture treated black solid bottom plates using a Multidrop dispenser. After the assay plates were incubated at a 37 C/5% CO2 incubator for 5 hours, 23 nL of compounds dissolved in DMSO, positive and negative controls was transferred to the assay plate by a pintool work station. The plates were incubated at 37 C for 40 hours. The luminescence intensity were measured at 0h, 8h, 16h, 24h, 32h and 40h time points using ViewLux plate reader during compound treatment.
Potency is the fitted concentration of half-maximal effect.

SMILES	Potency
CN1CC[C@]23c4c5ccc(O)c4O[C@H]2[C@@H](O)CC[C@H]3[C@H]1C5	inactive
C=CCSSCC=C	inactive
O=C(O)CCCOc1ccc(Cl)cc1Cl	inactive
CCOP(=S)(OCC)SCSc1cc(Cl)ccc1Cl	inactive
CCOC(=O)c1cncn1C(C)c1ccccc1 (stereo not given)	inactive
O=C(Cc1ccccc1)c1ccccc1	inactive
CC(C)c1ccc(OP(=O)(Oc2ccc(C(C)C)cc2)Oc2ccc(C(C)C)cc2)cc1	inactive
O=C(O)COc1cc(Cl)c(Cl)cc1Cl	inactive
CC(C)(C)NCC(O)c1ccccc1Cl (stereo not given)	inactive
COc1cc(CC#N)cc(OC)c1OC	inactive
CC(C)OC(=O)Cc1ccccc1	inactive
C[C@@H]1C[C@@H]([C@H](O)CC2CC(=O)NC(=O)C2)C(=O)[C@@H](C)C1	inactive
CCCCC1C(=O)NC(=O)N(C2CCCCC2)C1=O (stereo not given)	inactive
C#C[C@]1(O)CC[C@H]2[C@@H]3CCC4=CC(=O)CCC4=C3C=C[C@@]21CC	inactive
c1ccc2c(c1)-c1cccc3cccc-2c13	inactive
Cc1cnc(C2=NC(C)(C(C)C)C(=O)N2)c(C(=O)O)c1 (stereo not given)	inactive
COc1ccccc1N1CCNCC1	inactive
Nc1cccc2ccccc12	inactive
CCCC(C)(COC(N)=O)COC(=O)NC(C)C (stereo not given)	inactive
NC(=S)c1c(Cl)cccc1Cl	inactive

SMILES	Potency
Cc1ccc2c(C)cccc2c1	inactive
CN1C(=O)CN=C(c2ccccc2)c2cc([N+](=O)[O-])ccc21	inactive
O=C(O)c1cc(I)cc(I)c1I	inactive
CC(C)CCON=O	inactive
CCCCCCCCCCCC[N+](C)(C)CCOc1ccccc1	55 µM (active) and 23.9 µM (active)
CN(C)c1ccc(N=O)cc1	49.1 µM (active) and 24.5 µM (active)
CCCN(CCC)c1c([N+](=O)[O-])cc(C(C)C)cc1[N+](=O)[O-]	inactive
Nc1ccccc1C(=O)OCC(O)CO (stereo not given)	inactive
CCCCCCCCP(=O)(O)O	inactive
O=C(O)c1cc(Cl)ccc1Cl	inactive
CC(C)C1(C)N=C(c2ncccc2C(=O)O)NC1=O (stereo not given)	inactive
CC[N+]1(CCOC(=O)C(O)(c2ccccc2)c2ccccc2)CCCCC1	inactive
CCCCC(CC)COC(=O)c1c(Br)c(Br)c(Br)c(Br)c1C(=O)OCC(CC)CCCC (stereo not given)	inactive
Cc1nnc(-c2ccccc2)c(=O)n1N	inactive
CC(O)CN1CCN(CC(=O)[O-])CCN(CC(=O)[O-])CCN(CC(=O)[O-])CC1.[Gd+3] (stereo not given)	inactive
COC(=O)Cc1ccccc1	inactive
CCC1(C2=NCCN2)Cc2ccccc2O1 (stereo not given)	inactive
CCC(C)(C)O	inactive
C=CCN1C[C@H](C)N([C@H](c2ccc(C(=O)N(CC)CC)cc2)c2cccc(OC)c2)C[C@H]1C	inactive
CCCCC(CC)CO[N+](=O)[O-] (stereo not given)	inactive
